The campaign covered roughly 69,000 compounds. About 8,600 (12%) showed an effect of 50% or more. Shown is part of a subset that was picked to be rich in strong results.

For the experiment, the system named is Plasmodium berghei. In words: Screen against P. berghei liver stage (PbLuc), transformed with Luciferase, at 10uM. The class given is functional, HepG2. The note with it: tested at 10 uM.
Turning to `Cc1nnc(CN2CCC3(CCC(=O)N(C4CCC(O)CC4)C3)CC2)o1` (centres undefined), the INHIBITION was 26%.
As for `COc1ccc(-c2ccc(C3CNCCO3)nc2)cc1` (centres undefined), the INHIBITION stood at 91.6%.
The same measure for `CCOC(=O)C1(NC(=O)CCNc2cc(C)ccc2OC)CCCCC1`: -7.77%.
Take `CSCCC(Nc1nc(C)cc(C)n1)C(=O)NC1CCCC1` (centres undefined): the INHIBITION is on record as 36.8%.
Take `CC(C)n1nc2c(cc1=O)CN(Cc1nc(-c3ccco3)no1)CC2`: the INHIBITION amounted to 54.4%.
In the case of `Cc1nccn1CCCN1CCC(c2nccn2CC2CCC2)CC1`, the INHIBITION is recorded as 60.2%.
The same measure for `CN(C)c1ncccc1CNC(=O)NCCN(C)C1CCCC1`: 28.8%.
Turning to `c1cncc(CN2CCc3c(CNc4nccs4)n[nH]c3C2)c1`, the INHIBITION is listed as 33%.
Consider `COc1ccc2c(c1)OC1(CCN(Cc3cccc(C)c3)CC1)CC2=O`, for which the INHIBITION was 37.2%.
Regarding `CCOC(=O)NCCC(O)c1ccoc1` (centres undefined), the INHIBITION is recorded as 52.1%.
With `COc1cc(N2C[C@@H]3COC[C@]3(COc3ccccn3)C2)ncn1`, the INHIBITION turned out to be -6.3%.
Take `O=C(N1CCCO1)[C@@]12CCO[C@@H]1CCN(Cc1ccc(F)cc1)C2`: the INHIBITION came out at -47.8%.
In the case of `O=C1CCNc2ncc(-c3ccc(Cl)cc3)cc2CN1C1CC1`, the INHIBITION worked out at 7.85%.
In the case of `O=C(c1cccc(C2CCNC2)c1)N1CCC(N2CCC(O)CC2)CC1` (centres undefined), the INHIBITION is listed as 35.1%.
As for `CCN(C(=O)CN1CCCC1c1ccc(OC)cc1)c1ccccc1` (centres undefined), the INHIBITION is listed as -47.9%.
For `CC(C)c1nccn1C1CCCN(C(=O)c2cc(C3CC3)on2)C1` (centres undefined), the INHIBITION is given as 48.4%.
The same measure for `Cc1nnc(NC(=O)CN2CCc3c(nc(C4CC4)n3C)C2)s1`: 14.4%.
For `Cn1ccc(-c2cc(C(=O)N3CCC(O)CC3)c3ccccn23)n1`, the INHIBITION was 42.1%.
The same measure for `c1cn(-c2cnc(C3CCNCC3)cn2)cn1`: 26.8%; for `CCc1nc(CN2CCCC(Cn3nc(C)nc3C)C2)no1` (centres undefined): 33.3%; for `CCN1CCN(CCNc2nc3ccc(C)cc3c(=O)n2C)CC1`: 71.7%.
With `O=C(CN1CCS(=O)(=O)CC1)NC1CCCc2ccccc21` (centres undefined), the INHIBITION came to -17.2%.
As to `COC[C@H]1CCC[C@]12CN(S(=O)(=O)c1cccs1)CCO2`, the INHIBITION was -0.554%.
Take `Cc1nccn1CCC1CCNCC1`: the INHIBITION was 39.6%.
The same measure for `CS(=O)(=O)NC[C@H]1OC[C@@H]2CCN(CCc3ccccc3)C[C@@H]21`: 43.4%.
The same measure for `Cc1csc2cc(C(=O)NC3CCCC3)cnc12`: -76.5%; for `Cc1ccc(CN2C[C@@H]3COC[C@@H](CC(=O)N4CCOCC4)[C@@H]3C2)s1`: -3.52%.
`Cc1nc(C)n(CC2CCCN2Cc2nc(-c3ccccn3)no2)n1` (centres undefined): the INHIBITION was found to be 32.7%.
For the compound `COc1cccc2c1ccn2CCC(=O)N1CCCC(C(=O)O)C1` (centres undefined), the INHIBITION was -22.9%.
As to `O=C(O)c1cn(-c2ccccn2)c(=O)c2ccccc12`, the INHIBITION came out at -44.2%.
As for `CC(C)(C)n1cc(C#N)cc1NC(=O)CCNC(=O)c1ccco1`, the INHIBITION is 26.5%.
`CCN1CCO[C@]2(CCC[C@H]2COCc2csc(C)n2)C1`: the INHIBITION is listed as 52.9%.
`O=C(CCCn1cccn1)N1CCCC(n2cncn2)C1` (centres undefined): the INHIBITION worked out at 12.9%.
`CC(CNS(=O)(=O)c1cccc(Cl)c1)N1CCN(C)CC1` (centres undefined): the INHIBITION was determined as 46.4%.
Regarding `O=C(O)c1cnc(OCC2CC2)c(Br)c1`, the INHIBITION came out at -4.56%.
Turning to `COc1ccc(C2CCCN2Cc2nnnn2C2CC2)cc1OC` (centres undefined), the INHIBITION is 19.7%.
The same measure for `c1cc(CN(CCCn2ccnc2)Cc2ccoc2)ccn1`: 24.7%; for `CN(C)c1nc2c(c(N3CCc4ccccc4C3)n1)CCNC2`: 66.7%.
Take `CN(C)C(=O)c1coc(COc2ccccc2)n1`: the INHIBITION came to 19.4%.
Turning to `CCOC(=O)CSc1nnc([C@@H](N)CC(C)C)o1`, the INHIBITION is 12.3%.
`Cn1ccnc1CN1CCc2onc(COCC3CC3)c2C1`: the INHIBITION was 19.6%.
Consider `COC(=O)CN1CCC(C(=O)c2cc(F)ccc2F)CC1`, for which the INHIBITION was 15.3%.
For `Cc1nc(CN2CCN(C(C)c3nc(C(C)C)no3)CC2)oc1C` (centres undefined) the value was 6.7%; for `CC(C)(CO)Nc1ccc(-c2nc(-c3ccccc3F)no2)cn1`, 91.3%; for `Cc1ccccc1N1CC2(CCCCN2CC2CC2)CC1=O` (centres undefined), 5.63%.
On to `CC(c1ccco1)N(C)Cc1cc2cc3c(cc2[nH]c1=O)OCO3` (centres undefined), for which the INHIBITION is 16.9%.
For `O=S(=O)(c1ccc(F)cc1)N1CCCCC1c1cc[nH]n1` (centres undefined), the INHIBITION is on record as 13%.
For `CCCc1nc(CNc2ccc(F)c(F)c2)no1` the value was -9.51%; for `Cn1c(CCC(=O)N2CCCC3(CNC(=O)O3)C2)nc2cccnc21` (centres undefined), 22.5%; for `Cc1ccc(S(=O)(=O)n2ccc(C(=O)NCC(F)(F)F)c2)cc1`, 53.8%.
With `N#CC1Sc2nnc(-c3ccccc3F)n2N=C1N` (centres undefined), the INHIBITION is reported as 11.6%.
The same measure for `c1c2c(nn1CC1CCOCC1)C(CNC1CCOCC1)OCC2` (centres undefined): -44.2%.
As to `Cc1noc(C)c1CN(C)Cn1c(=O)n(C)c2ccccc21`, the INHIBITION is 28.2%.
On to `CNc1cccc(C2CCN(C(=O)c3cccnc3)CC2)n1`, for which the INHIBITION is recorded as -9.27%.

Values taken from ChEMBL document CHEMBL4513216, “Probing the Open Global Health Chemical Diversity Library for Multistage-Active Starting Points for Next-Generation Antimalarials” (ACS Infect Dis, 2020).
